Records with an inconclusive call do not appear. Activity calls are given as the source filed them. Rule for the calls: active = hit-call score of the fitted dose curve at least 0.9, where 1 is the maximum; inconclusive = response in the unintended direction; inactive = score below 0.9.
Columns and labels:
[1] = molecular target: human Neurokinin, NK2 Receptor, TACR2 (gene 6865) (UniProt P21452); experiment: NVS_GPCR_hNK2: NovaScreen (NVS) G Protein-Coupled Receptor Assay for human Neurokinin, NK2 Receptor (AID 2283278);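 note: actives reduce bound radioligand signal relative to DMSO baseline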
Outline: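 Radioligand binding on membranes from CHO cells expressing receptor, filter-based scintillation read 4 h after dosing. Initial duplicate screen at 25 uM, actives in concentration series; loss of signal versus DMSO.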

[2] = molecular target: human Opioid Receptor Mu (Opiate Mu), OPRM1 (gene 4988) (UniProt P35372); experiment: NVS_GPCR_hOpiate_mu: NovaScreen (NVS) G Protein-Coupled Receptor Assay for human Opioid Receptor Mu (Opiate Mu) (AID 2283290);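 note: hits lower bound tracer signal versus DMSO meaning displacement of the ligand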
Outline: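 Radioligand displacement binding on membranes from CHO cells expressing the receptor, 2.5 h after dosing, filter-based scintillation counting; loss of signal vs DMSO baseline. Screened in duplicate at 25 uM, actives then run in concentration series.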

[3] = molecular target: guinea pig Serotonin, 5-Hydroxytryptamine Receptor 4 (5HT4), HTR4 (gene 100135548) (UniProt O70528); experiment: NVS_GPCR_g5HT4: NovaScreen (NVS) G Protein-Coupled Receptor Assay for guinea pig Serotonin, 5-Hydroxytryptamine Receptor 4 (5HT4) (AID 2283294)
Outline: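 Guinea pig striatal membranes; radioligand competitive displacement, filtration and scintillation counting after 1 h. Primary screen in duplicate at 25 uM; actives then tested in concentration series; loss of binding signal fitted relative to DMSO.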

[4] = molecular target: rat Adrenergic Receptor, Beta (Adrb), Non-selective Binding, Adrb1 (gene 24925) (UniProt P18090); experiment: NVS_GPCR_rAdrb_NonSelective: NovaScreen (NVS) G Protein-Coupled Receptor Assay for rat Adrenergic Receptor, Beta (Adrb), Non-selective Binding (AID 2283298)
Outline: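 Non-selective beta-adrenergic radioligand binding in rat cortical membranes, 1 h incubation, filter-based scintillation read-out. Primary screen 25 uM in duplicate; hits retested in concentration-response up to 50 uM, DMSO baseline.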

[5] = molecular target: human Opioid Receptor Delta 1 (Opiate D1), OPRD1 (gene 4985) (UniProt P41143); experiment: NVS_GPCR_hOpiate_D1: NovaScreen (NVS) G Protein-Coupled Receptor Assay for human Opioid Receptor Delta 1 (Opiate D1) (AID 2283280)
Outline: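 Radioligand displacement on membranes from CHO cells expressing the receptor, read by filter scintillation counting 1 h after dosing. Duplicate single-point screen at 25 uM, then concentration series for actives; loss of signal versus DMSO.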

[6] = tested on: 5-hydroxytryptamine receptor 2C (pig); experiment: NVS_GPCR_p5HT2C: NovaScreen (NVS) G Protein-Coupled Receptor Assay for pig Serotonin, 5-Hydroxytryptamine Receptor 2C (5HT2C) (AID 2283288)
Outline: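 Pig choroid plexus membranes; radioligand competitive binding, filter-based scintillation counting, read 1 h after dosing. Primary screen in duplicate at 25 uM; actives then run as concentration series; loss of signal versus DMSO baseline.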

[7] = molecular target: rat Adrenergic, Alpha 1, Non-selective Receptor (Adra1), Adra1a (gene 29412) (UniProt P43140); experiment: NVS_GPCR_rAdra1_NonSelective: NovaScreen (NVS) G Protein-Coupled Receptor Assay for rat Adrenergic, Alpha 1, Non-selective Receptor (Adra1) (AID 2283289)
Outline: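 Rat forebrain membranes; radioligand displacement read by filter-based scintillation counting 1 h after dosing. Primary screen in duplicate at 25 uM; hits (e.g. ≥30% inhibition) rerun as concentration–response to 50 uM max. Fitted versus DMSO.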

[8] = molecular target: rat Adrenergic, Alpha 1A Receptor (Adra1A), Adra1a (gene 29412) (UniProt P43140); experiment: NVS_GPCR_rAdra1A: NovaScreen (NVS) G Protein-Coupled Receptor Assay for rat Adrenergic, Alpha 1A Receptor (Adra1A) (AID 2283296)
Outline: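 Rat cortical membranes pretreated with chlorethyl clonidine; competitive radioligand displacement, 1 h. Filter-based scintillation counting. Primary screen in duplicate at 25 uM, actives followed in concentration series.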

[9] = tested on: rat Adrenergic, Alpha 1B Receptor (Adra1B), gene 24173; experiment: NVS_GPCR_rAdra1B: NovaScreen (NVS) G Protein-Coupled Receptor Assay for rat Adrenergic, Alpha 1B Receptor (Adra1B) (AID 2283297)
Outline: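 Rat liver membranes, radioligand displacement with filter-based scintillation detection, 1 h incubation. Primary screen in duplicate at 25 uM; actives retested in concentration series; activity relative to DMSO.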

[10] = molecular target: rat Adrenergic Receptor, Alpha 2 (Adra2), Non-selective Binding, Adra2a (gene 25083) (UniProt P22909); experiment: NVS_GPCR_rAdra2_NonSelective: NovaScreen (NVS) G Protein-Coupled Receptor Assay for rat Adrenergic Receptor, Alpha 2 (Adra2), Non-selective Binding (AID 2283299)
Outline: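 Rat cortical membranes, radioligand competitive displacement read by filter-based scintillation counting 1.25 hours after dosing. Primary screen in duplicate at 25 uM; actives followed up in concentration series.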

[11] = molecular target: guinea pig Bradykinin Receptor B2 (BK2), BDKRB2 (gene 100135486) (UniProt O70526); experiment: NVS_GPCR_gBK2: NovaScreen (NVS) G Protein-Coupled Receptor Assay for guinea pig Bradykinin Receptor B2 (BK2) (AID 2283292)
Outline: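 Radioligand displacement on guinea pig ileum membranes for 1 h, read by filter-based scintillation counting; loss of signal relative to DMSO. Compounds were screened in duplicate at 25 uM, and those passing the threshold were retested in concentration-response up to 50 uM.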

[12] = molecular target: human Thromboxane A2 Receptor (TXA2), TBXA2R (gene 6915) (UniProt P21731); experiment: NVS_GPCR_hTXA2: NovaScreen (NVS) G Protein-Coupled Receptor Assay for human Thromboxane A2 Receptor (TXA2) (AID 2283282);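 note: actives reduce bound radioligand signal relative to DMSO baseline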
Outline: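 Human platelet-derived receptor preparation incubated with test chemical and radiolabelled ligand for 1 hour, cell-free. Bound label was separated by filtration and counted; displacement relative to DMSO controls gave activity, screened at 25 uM, then titrated.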

[13] = molecular target: mouse Cholecystokinin, CCK1 Receptor (CCKA), Cckar (gene 12425) (UniProt O08786); experiment: NVS_GPCR_mCCKAPeripheral: NovaScreen (NVS) G Protein-Coupled Receptor Assay for mouse Cholecystokinin, CCK1 Receptor (CCKA) (AID 2283285)
Outline: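 Radioligand competitive displacement on mouse pancreatic membranes, 2 h incubation; filter-based scintillation counting, loss of signal versus DMSO. Single-concentration screen at 25 uM in duplicate, actives retested in concentration-response up to 50 uM.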

[14] = molecular target: mouse Cholecystokinin, CCK2 Receptor (CCKB), Cckbr (gene 12426) (UniProt P56481); experiment: NVS_GPCR_mCKKBCentral: NovaScreen (NVS) G Protein-Coupled Receptor Assay for mouse Cholecystokinin, CCK2 Receptor (CCKB) (AID 2283293)
Outline: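 Radioligand displacement binding on mouse forebrain membranes, 2 h exposure, filter-based scintillation counting. Primary screen in duplicate at 25 uM; actives (e.g. ≥30% inhibition) retested in concentration-response up to 50 uM; loss of binding signal relative to DMSO.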

[15] = tested on: rabbit Platelet Activating Factor Receptor (PAF), gene 100354046; experiment: NVS_GPCR_rabPAF: NovaScreen (NVS) G Protein-Coupled Receptor Assay for rabbit Platelet Activating Factor Receptor (PAF) (AID 2283287)
Outline: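 Rabbit platelet membrane preparation; radioligand displacement read by filter-based scintillation counting 1 h after dosing, loss of signal versus DMSO. Primary screen in duplicate at 25 uM, actives followed up in concentration series.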

[16] = molecular target: human Neurotensin Receptor (NTS), NTSR1 (gene 4923) (UniProt P30989); experiment: NVS_GPCR_hNTS: NovaScreen (NVS) G Protein-Coupled Receptor Assay for human Neurotensin Receptor (NTS) (AID 2283279)
Outline: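 Radioligand displacement on human NTSR1 protein from CHO cells, cell-free, 1 h, filter-based scintillation counting. Primary screen at 25 uM in duplicate; hits rerun in concentration-response up to 50 uM.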

[17] = molecular target: human Orphanin, Opioid Related Nociceptin Receptor 1 (ORL1), OPRL1 (gene 4987) (UniProt P41146); experiment: NVS_GPCR_hORL1: NovaScreen (NVS) G Protein-Coupled Receptor Assay for human Orphanin, Opioid Related Nociceptin Receptor 1 (ORL1) (AID 2283283)
Outline: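 Filter-based radioligand displacement with receptor extracted from HEK293 cells, read 1 hour after dosing by scintillation counting. Duplicate single-point screen at 25 uM; qualifying chemicals then run in concentration-response to 50 uM, analysed relative to DMSO.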

[18] = molecular target: rat Serotonin, 5-Hydroxytryptamine Receptor (5HT), Non-Selective Binding, Htr1a (gene 24473) (UniProt P19327); experiment: NVS_GPCR_r5HT_NonSelective: NovaScreen (NVS) G Protein-Coupled Receptor Assay for rat Serotonin, 5-Hydroxytryptamine Receptor (5HT), Non-Selective Binding (AID 2283295)
Outline: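 Radioligand displacement on rat cortical membranes, 1 h incubation, filter-based scintillation counting. Primary duplicates at 25 uM, actives retested in concentration series; loss of signal fitted against DMSO as baseline.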

Sequence of human Thromboxane A2 Receptor (TXA2), TBXA2R (gene 6915) (P21731 whole entry, looked up): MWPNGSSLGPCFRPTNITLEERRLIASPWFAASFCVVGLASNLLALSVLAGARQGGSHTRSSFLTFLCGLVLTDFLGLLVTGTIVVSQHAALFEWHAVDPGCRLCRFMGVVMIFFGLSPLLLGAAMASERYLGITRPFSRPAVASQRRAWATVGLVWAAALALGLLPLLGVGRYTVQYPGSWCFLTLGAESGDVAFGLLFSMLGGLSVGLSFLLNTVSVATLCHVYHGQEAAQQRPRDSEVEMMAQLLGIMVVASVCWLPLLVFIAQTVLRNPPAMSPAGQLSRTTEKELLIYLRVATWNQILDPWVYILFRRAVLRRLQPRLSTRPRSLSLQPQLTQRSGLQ
Sequence of rat Adrenergic, Alpha 1A Receptor (Adra1A), Adra1a (gene 29412) (P43140 whole entry, looked up): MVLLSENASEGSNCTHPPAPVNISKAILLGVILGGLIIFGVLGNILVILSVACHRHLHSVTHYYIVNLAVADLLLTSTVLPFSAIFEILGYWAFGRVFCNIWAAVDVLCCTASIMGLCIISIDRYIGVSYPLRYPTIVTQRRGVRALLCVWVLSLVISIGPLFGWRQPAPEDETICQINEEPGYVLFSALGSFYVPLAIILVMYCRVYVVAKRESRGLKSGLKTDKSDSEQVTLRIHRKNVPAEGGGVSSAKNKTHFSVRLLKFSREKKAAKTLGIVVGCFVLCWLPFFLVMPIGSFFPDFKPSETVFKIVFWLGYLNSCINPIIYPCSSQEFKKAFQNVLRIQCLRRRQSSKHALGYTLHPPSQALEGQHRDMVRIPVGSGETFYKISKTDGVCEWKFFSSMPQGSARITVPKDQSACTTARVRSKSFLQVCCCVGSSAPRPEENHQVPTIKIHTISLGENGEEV
Sequence of rat Adrenergic, Alpha 1, Non-selective Receptor (Adra1), Adra1a (gene 29412) (P43140 whole entry, looked up): as above
Sequence of human Neurokinin, NK2 Receptor, TACR2 (gene 6865) (P21452 whole entry, looked up): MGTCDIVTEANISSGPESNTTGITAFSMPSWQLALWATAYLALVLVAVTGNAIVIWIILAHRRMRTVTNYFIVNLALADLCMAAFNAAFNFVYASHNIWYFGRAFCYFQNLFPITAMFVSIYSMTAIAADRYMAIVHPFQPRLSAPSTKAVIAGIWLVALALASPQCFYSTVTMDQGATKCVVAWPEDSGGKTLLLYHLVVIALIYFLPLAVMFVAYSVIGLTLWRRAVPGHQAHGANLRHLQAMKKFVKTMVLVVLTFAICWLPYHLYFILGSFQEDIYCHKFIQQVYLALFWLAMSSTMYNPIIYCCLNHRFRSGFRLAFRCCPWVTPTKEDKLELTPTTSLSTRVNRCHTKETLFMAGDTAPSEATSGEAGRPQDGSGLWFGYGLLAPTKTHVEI
Sequence of human Opioid Receptor Mu (Opiate Mu), OPRM1 (gene 4988) (P35372 whole entry, looked up): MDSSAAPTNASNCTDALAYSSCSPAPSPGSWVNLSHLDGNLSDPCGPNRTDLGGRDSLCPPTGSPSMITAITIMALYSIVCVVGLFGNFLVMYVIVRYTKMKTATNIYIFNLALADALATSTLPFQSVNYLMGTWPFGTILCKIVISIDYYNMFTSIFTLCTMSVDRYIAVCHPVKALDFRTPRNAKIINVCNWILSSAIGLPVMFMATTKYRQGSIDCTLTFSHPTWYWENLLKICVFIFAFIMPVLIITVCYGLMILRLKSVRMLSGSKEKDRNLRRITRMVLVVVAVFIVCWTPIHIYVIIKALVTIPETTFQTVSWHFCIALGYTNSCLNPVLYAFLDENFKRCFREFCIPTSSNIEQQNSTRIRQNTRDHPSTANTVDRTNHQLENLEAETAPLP
Sequence of mouse Cholecystokinin, CCK1 Receptor (CCKA), Cckar (gene 12425) (O08786 whole entry, looked up): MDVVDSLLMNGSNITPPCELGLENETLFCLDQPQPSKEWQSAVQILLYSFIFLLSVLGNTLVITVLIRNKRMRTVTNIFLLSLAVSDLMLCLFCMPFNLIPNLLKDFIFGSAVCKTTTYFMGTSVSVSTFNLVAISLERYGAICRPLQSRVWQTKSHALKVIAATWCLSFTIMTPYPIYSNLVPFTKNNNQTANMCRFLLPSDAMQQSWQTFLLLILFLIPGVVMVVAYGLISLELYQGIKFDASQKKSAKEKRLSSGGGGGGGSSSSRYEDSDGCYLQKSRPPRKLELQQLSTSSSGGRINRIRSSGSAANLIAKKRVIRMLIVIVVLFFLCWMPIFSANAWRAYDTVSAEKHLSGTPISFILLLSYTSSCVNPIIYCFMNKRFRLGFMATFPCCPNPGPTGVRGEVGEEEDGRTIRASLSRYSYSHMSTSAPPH
Sequence of guinea pig Serotonin, 5-Hydroxytryptamine Receptor 4 (5HT4), HTR4 (gene 100135548) (O70528 whole entry, looked up): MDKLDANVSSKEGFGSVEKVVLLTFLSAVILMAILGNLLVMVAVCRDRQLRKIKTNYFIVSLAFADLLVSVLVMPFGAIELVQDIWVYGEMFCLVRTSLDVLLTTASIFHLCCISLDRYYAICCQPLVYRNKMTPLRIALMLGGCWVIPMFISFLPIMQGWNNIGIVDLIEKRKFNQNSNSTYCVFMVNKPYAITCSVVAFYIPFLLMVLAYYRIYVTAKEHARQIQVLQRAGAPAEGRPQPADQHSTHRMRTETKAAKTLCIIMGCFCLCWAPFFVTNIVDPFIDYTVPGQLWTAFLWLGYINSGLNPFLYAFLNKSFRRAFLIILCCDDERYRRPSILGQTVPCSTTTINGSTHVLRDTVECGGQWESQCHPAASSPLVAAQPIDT
Sequence of rat Adrenergic Receptor, Beta (Adrb), Non-selective Binding, Adrb1 (gene 24925) (P18090 whole entry, looked up): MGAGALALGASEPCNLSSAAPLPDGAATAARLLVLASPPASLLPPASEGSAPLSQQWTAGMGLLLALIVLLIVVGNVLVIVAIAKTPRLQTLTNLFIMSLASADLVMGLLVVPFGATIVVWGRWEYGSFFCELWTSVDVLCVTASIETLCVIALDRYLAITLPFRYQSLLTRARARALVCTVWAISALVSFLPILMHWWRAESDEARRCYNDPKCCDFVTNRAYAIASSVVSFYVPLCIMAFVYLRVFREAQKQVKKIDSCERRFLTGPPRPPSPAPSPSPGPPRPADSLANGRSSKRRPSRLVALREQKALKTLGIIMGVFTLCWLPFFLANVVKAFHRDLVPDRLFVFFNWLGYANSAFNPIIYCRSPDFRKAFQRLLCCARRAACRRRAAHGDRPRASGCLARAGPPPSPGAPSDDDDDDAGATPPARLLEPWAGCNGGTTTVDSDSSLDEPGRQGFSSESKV
Sequence of rat Adrenergic Receptor, Alpha 2 (Adra2), Non-selective Binding, Adra2a (gene 25083) (P22909 whole entry, looked up): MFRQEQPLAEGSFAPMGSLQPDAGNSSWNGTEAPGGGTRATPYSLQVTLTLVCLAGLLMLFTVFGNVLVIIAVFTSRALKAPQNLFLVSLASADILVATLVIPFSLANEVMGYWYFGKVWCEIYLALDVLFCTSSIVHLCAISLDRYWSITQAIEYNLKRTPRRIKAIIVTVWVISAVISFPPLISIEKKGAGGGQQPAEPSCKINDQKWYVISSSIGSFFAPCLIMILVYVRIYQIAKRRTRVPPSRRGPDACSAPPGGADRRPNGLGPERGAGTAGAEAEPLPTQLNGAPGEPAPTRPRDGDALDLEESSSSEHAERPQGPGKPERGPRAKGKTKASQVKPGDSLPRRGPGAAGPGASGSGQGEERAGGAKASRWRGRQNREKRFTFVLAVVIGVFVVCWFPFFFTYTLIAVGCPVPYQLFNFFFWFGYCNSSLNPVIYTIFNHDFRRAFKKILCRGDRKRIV
Sequence of mouse Cholecystokinin, CCK2 Receptor (CCKB), Cckbr (gene 12426) (P56481 whole entry, looked up): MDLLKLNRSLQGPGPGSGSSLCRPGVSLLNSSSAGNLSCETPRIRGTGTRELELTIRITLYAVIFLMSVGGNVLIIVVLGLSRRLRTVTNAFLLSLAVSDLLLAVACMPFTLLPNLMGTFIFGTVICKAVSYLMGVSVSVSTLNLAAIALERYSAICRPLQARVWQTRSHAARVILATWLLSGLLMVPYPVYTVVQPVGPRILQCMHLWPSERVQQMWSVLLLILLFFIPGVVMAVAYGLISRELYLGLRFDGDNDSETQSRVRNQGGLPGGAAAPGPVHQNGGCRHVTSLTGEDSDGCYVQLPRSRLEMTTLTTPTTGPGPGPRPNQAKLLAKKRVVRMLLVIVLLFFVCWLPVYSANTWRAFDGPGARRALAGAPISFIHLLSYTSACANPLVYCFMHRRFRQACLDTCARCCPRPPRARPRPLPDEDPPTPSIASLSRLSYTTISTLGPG
Sequence of human Opioid Receptor Delta 1 (Opiate D1), OPRD1 (gene 4985) (P41143 whole entry, looked up): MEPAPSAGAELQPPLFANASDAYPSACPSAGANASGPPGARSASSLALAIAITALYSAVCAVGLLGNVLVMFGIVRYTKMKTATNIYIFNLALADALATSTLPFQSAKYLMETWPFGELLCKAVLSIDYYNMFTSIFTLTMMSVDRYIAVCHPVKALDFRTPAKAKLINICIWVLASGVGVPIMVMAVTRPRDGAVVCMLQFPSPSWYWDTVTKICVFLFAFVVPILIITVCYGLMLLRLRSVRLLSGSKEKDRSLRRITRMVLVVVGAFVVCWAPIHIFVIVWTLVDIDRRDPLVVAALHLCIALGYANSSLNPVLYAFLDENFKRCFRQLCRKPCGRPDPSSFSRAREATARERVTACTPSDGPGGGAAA

## CCn1nc(Cc2ccccc2)cc1C1CCN(C[C@H]2C[C@H](N(C)[C@@H](C(=O)O)C(C)C)C[C@@H]2c2cccc(F)c2)CC1
[1]
  AC50: 20.8 µM (active)
[2]
  AC50: 8.81 µM (active)
[3]
  AC50: 25 µM (active)
[4]
  outcome: inactive

## COc1cccc(-c2ccc(/C=C\CN3CCCCCC3)cc2Cl)c1
[1]
  outcome: inactive
[5]
  AC50: 15.5 µM (active)
[6]
  AC50: 11.8 µM (active)
[7]
  AC50: 15.2 µM (active)
[2]
  AC50: 12.3 µM (active)
[3]
  AC50: 12.1 µM (active)
[8]
  outcome: inactive
[9]
  AC50: 18.7 µM (active)
[10]
  AC50: 2.99 µM (active)

## COCCOc1cc2cc(C(=O)NC3CCN(C(C)C)CC3)n(CC(=O)Nc3ccc(Cl)cn3)c2cn1
[1]
  outcome: inactive
[11]
  outcome: inactive
[8]
  AC50: 14.7 µM (active)
[9]
  AC50: 15.3 µM (active)
[10]
  AC50: 10.1 µM (active)

## O=C(O)c1cc(N=Nc2ccc(S(=O)(=O)Nc3ccccn3)cc2)ccc1O
[12]
  AC50: 9.98 µM (active)

## CCc1cc(SCc2sc(-c3ccc(C(F)(F)F)cc3)nc2CN2CCN(c3ccc(OC)cc3)CC2)ccc1OCC(=O)O
[5]
  AC50: 7.88 µM (active)
[13]
  AC50: 7.03 µM (active)
[7]
  outcome: inactive
[2]
  AC50: 4.54 µM (active)
[14]
  AC50: 35.3 µM (active)
[9]
  outcome: inactive

## Cn1c(=O)cc(Oc2ccc(F)cc2F)c2cnc(NCC(C)(C)O)nc21
[1]
  outcome: inactive
[13]
  AC50: 11.3 µM (active)

## O=P(OC(CCl)CCl)(OC(CCl)CCl)OC(CCl)CCl
[1]
  AC50: 12.5 µM (active)
[12]
  outcome: inactive
[13]
  outcome: inactive
[15]
  AC50: 8.52 µM (active)
[6]
  outcome: inactive

## Cc1ccc(C)c(O)c1
[16]
  AC50: 9.84 µM (active)
[7]
  outcome: inactive

## CC(C)c1cccc(C(C)C)c1N1C(=O)c2ccc(O)cc2C1=O
[12]
  AC50: 7.4 µM (active)

## CC/C(=C\C(=N/O)C(N)=O)C(C)[N+](=O)[O-] (stereo not drawn)
[1]
  outcome: inactive

## CCOC(=O)c1ccc(C2CCC(NC[C@H](O)COc3ccc(O)c(NS(C)(=O)=O)c3)CC2)cc1 (stereo partly drawn)
[1]
  AC50: 5.98 µM (active)
[6]
  AC50: 19.5 µM (active)
[2]
  outcome: inactive
[3]
  AC50: 2.57 µM (active)
[8]
  AC50: 11.5 µM (active)
[4]
  AC50: 8.67 µM (active)

## CC(C)=CCCC(C)=CC=O
[1]
  outcome: inactive

## CNS(=O)(=O)c1cc(C(=O)N2CCC(CCN3C4CCC3CC(n3c(C)nc5ccccc53)C4)(c3cccc(F)c3)CC2)c(Cl)cc1F (stereo not drawn)
[1]
  AC50: 1.71 µM (active)
[17]
  outcome: inactive
[15]
  AC50: 1.33 µM (active)
[7]
  AC50: 1.92 µM (active)
[2]
  AC50: 4.96 µM (active)
[14]
  outcome: inactive
[3]
  outcome: inactive
[18]
  outcome: inactive
[8]
  AC50: 14.9 µM (active)
[9]
  AC50: 2.1 µM (active)

Reference: PubChem BioAssay (EPA / NIEHS)
